Experimental data from PubChem BioAssay AID651658 (Broad Institute, 2012).
The whole screen tested about 340,000 compounds, of which about 5,100 (1.5%) were called active. The sample holds actives, similar compounds and a random draw of the others, so the mix is not that of the screen.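 The calls were made as follows: active = mean Tm shift, scaled 0 neutral to 100 positive control, at about 1.3% or above, every replicate too (limit read from the data); inconclusive = no clear call, values can overlap the other calls; inactive = the rest.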

target: Fibroblast growth factor 22 (Homo sapiens) (UniProt Q9HCT0); assay: binders of human FGF22 protein, primary screen, FGF22 synaptogenesis inhibitor project, biophysical, thermal shift, single point (AID 651658); details: recombinant FGF22 thermal shift, SYPRO orange fluorescence; at 9.99 µM; active compounds read high; percent of sucrose octasulfate shift, DMSO zero
Sequence (Q9HCT0 whole entry, looked up): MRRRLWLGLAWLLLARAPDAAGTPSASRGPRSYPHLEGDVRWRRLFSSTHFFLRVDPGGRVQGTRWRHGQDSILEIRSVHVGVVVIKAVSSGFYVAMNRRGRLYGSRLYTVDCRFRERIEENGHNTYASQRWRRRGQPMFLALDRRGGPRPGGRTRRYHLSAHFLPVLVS

| SMILES | activity (Tm shift, normalised) |
| --- | --- |
| CO[C@H](CN(C)C(=O)c1ccc2c(c1)OCO2)[C@H](C)CN([C@@H](C)CO)S(=O)(=O)c1ccc(Cl)cc1 | 0.025% (inactive) |
| COc1ccc(-n2nnnc2SCC(=O)c2ccc(OC)c(OC)c2)cc1 | -0.381% (inactive) |
| COc1ccc(-c2ccc3c(c2)[C@H]2[C@H](CCN2C(=O)C2CCOCC2)[C@H](CO)N3C)cc1 | -0.244% (inactive) |
| CC1(C)CC(=O)C(C2c3ccccc3S(=O)(=O)c3ccccc32)C(=O)C1 | 42.9% (active) |
| Cc1ccc(-c2ccc(/C=N/NC(=O)CN3CCOCC3)o2)cc1[N+](=O)[O-] | -0.102% (inactive) |
| O=C(C[C@H]1C[C@H]2c3cc(NC(=O)Nc4ccccc4F)ccc3O[C@H]2[C@H](CO)O1)NCc1ccccn1 | 0.07% (inactive) |
| CN(C)CCCn1c(=O)n(Cc2ccccc2)c(=O)c2c3c(sc21)CCCCC3 | 5.16% (active) |
| COc1ccc2c3c(n(C)c2c1)[C@@H](CO)N(C(=O)NC1CCCC1)CC31CCN(C(C)=O)CC1 | -0.236% (inactive) |
| O=S(=O)(c1cccs1)N1CCCc2nc(-c3ccc(Br)cc3)ccc21 | 0.061% (inactive) |
| C[C@@H]1CCCCO[C@@H](CN(C)Cc2ccncc2)[C@H](C)CN([C@H](C)CO)C(=O)c2cc(NC(=O)Cc3ccccc3)ccc2O1 | 25.7% (active) |
| C[C@H](CO)N1C[C@H](C)[C@@H](CN(C)CC2CCCCC2)Oc2ccc(NC(=O)Cn3cnnn3)cc2CC1=O | -0.448% (inactive) |
| COc1ccccc1C(=O)c1ccccc1C(=O)c1ccccc1 | 43.7% (active) |
| CCNS(=O)(=O)c1ccc(CCC(=O)N2CCN(c3ccc(OC)cc3)CC2)cc1 | 0.369% (inactive) |
| Cc1cccc(NC(=O)Nc2ccc3c(c2)OCO3)n1 | 43.6% (active) |
| COc1ccc(-n2nc(C(=O)NCC(=O)N3CCN(c4ccccc4OC)CC3)c3ccccc3c2=O)c(OC)c1 | -0.112% (inactive) |
| O=C(NCc1ccccc1)[C@H]1CCCN1C(=O)[C@H]1CCCN1C(=O)N1CCOCC1 | 0.083% (inactive) |
| C/C=C/c1ccc([C@@H]2[C@H](CO)N(CC3CCOCC3)C23CN(S(=O)(=O)CC)C3)cc1 | -0.282% (inactive) |
| CCn1c(SCC(=O)N(C)C2CCS(=O)(=O)C2)nnc1-c1cccs1 (stereo not given) | 43.9% (active) |
| Cc1noc(C)c1NC(=O)N(C)C[C@H]1OCCCC[C@H](C)Oc2ccc(NC(=O)Nc3ccc4c(c3)OCO4)cc2C(=O)N([C@H](C)CO)C[C@@H]1C | -0.482% (inactive) |
| CC(C)[C@@H]1COCn2nncc2CCCC(=O)N1 | -0.193% (inactive) |
| CC(=O)Nc1ccccc1-c1cn(CC(=O)N2CCOCC2)nn1 | -0.164% (inactive) |
| COc1ccc(-c2ccc3c(n2)CCCN3S(=O)(=O)c2ccc(C)cc2)cc1 | 48.4% (active) |
| C[C@H](CO)N1C[C@H](C)[C@H](CN(C)CC2CCCC2)Oc2ncc(-c3ccc(F)cc3)cc2C1=O | -0.41% (inactive) |
| O=C(C[C@@H]1C[C@@H]2c3cc(NC(=O)c4ccc5c(c4)OCO5)ccc3O[C@@H]2[C@H](CO)O1)NCCc1ccccc1 | 0.032% (inactive) |
| Cc1cc(=O)[nH]c(SCC(=O)Nc2ccc(Br)cc2)n1 | -0.265% (inactive) |
| COCCN(C(=O)C(C)C)c1nnc(-c2ccc(C(C)(C)C)cc2)s1 | 1.53% (active) |
| COc1ccc(F)c(-c2nc(CN3CCC(c4ccccc4)CC3)c(C)o2)c1 | 0.157% (inactive) |

| SMILES | activity (Tm shift, normalised) |
| --- | --- |
| O=C(Nc1ccc(F)cc1)C(=O)c1cn(CC(=O)N2CCOCC2)c2ccccc12 | -0.305% (inactive) |
| Cc1ccc(S(=O)(=O)Nc2ccc(F)c(S(=O)(=O)N3CCOCC3)c2)cc1 | 43.3% (active) |
| CCC(=O)N(C)C[C@@H]1Oc2ncc(C#Cc3cccnc3)cc2C(=O)N([C@@H](C)CO)C[C@@H]1C | 0.101% (inactive) |
| O=C(CSc1nnc2ccccn12)c1ccccc1 | -0.056% (inactive) |
| COc1ccc(S(=O)(=O)Nc2ccc3c(c2)C(=O)N([C@@H](C)CO)C[C@H](C)[C@@H](CN(C)C(=O)Nc2ccc4c(c2)OCO4)OCCCC[C@@H](C)O3)cc1 | 0.801% (inactive) |
| O=C(NC(=S)N1CCc2ccccc21)c1ccco1 | 0.306% (inactive) |
| O=C(OCC(=O)N1CCN(C(=O)c2ccco2)CC1)c1ccc(Cl)c(Cl)c1 | -0.203% (inactive) |
| O=C(c1ccc(F)cc1)N1CC2(C1)[C@H](c1ccccc1)[C@@H](CO)N2Cc1ccccn1 | -0.271% (inactive) |
| CCS(=O)(=O)Nc1ccc2c(c1)C(=O)N(C)[C@H]1CC[C@@H](CC(=O)Nc3ccccc3)O[C@H]1CO2 | 0.176% (inactive) |
| Cc1ccc(OCCCC(=O)Nc2ccc(S(=O)(=O)Nc3cc(C)nc(C)n3)cc2)cc1 | -0.115% (inactive) |
| CCC(C)(C)NC(=O)C(c1ccc(OC)cc1)N(C(=O)CCC(=O)Nc1cc(C)on1)c1ccc(OC)cc1OC (stereo not given) | 0.006% (inactive) |
| C[C@@H]1CCCCO[C@@H](CN(C)Cc2ccc(C(=O)O)cc2)[C@@H](C)CN([C@@H](C)CO)C(=O)c2cc(NC(=O)Nc3ccc(C(F)(F)F)cc3)ccc2O1 | 10.4% (active) |
| O=C(C[C@H]1CC[C@H]2[C@@H](COC[C@H](O)CN2S(=O)(=O)c2cccc(Cl)c2)O1)Nc1ccccc1 | 1.27% (active) |
| CO[C@@H]1CN(C)C(=O)c2ccc(NC(=O)Nc3cc(Cl)cc(Cl)c3)cc2OC[C@H](C)NC[C@H]1C | -0.905% (inactive) |
| C[C@@H]1CCCCO[C@H](CN(C)C(=O)Nc2ccc(C(F)(F)F)cc2)[C@@H](C)CN([C@@H](C)CO)C(=O)c2cc(NC(=O)Nc3cccc4ccccc34)ccc2O1 | -0.177% (inactive) |
| CO[C@@H]1CN(C)C(=O)c2ccc(NC(=O)Nc3c(C)noc3C)cc2OC[C@H](C)N(CC2CC2)C[C@H]1C | 0.073% (inactive) |
| S=C(Nc1ccc(Br)cc1Cl)N1CCC2(CC1)OCCO2 | 43.8% (active) |
| C[C@H](CO)N1C[C@H](C)[C@H](CN(C)C(=O)Cc2ccccn2)Oc2ncc(-c3cncnc3)cc2C1=O | -0.28% (inactive) |
| CN1C(=O)c2cc(NC(=O)c3cccc(F)c3)ccc2OC[C@@H]2O[C@H](CC(=O)N3CCc4ccccc4C3)CC[C@@H]21 | 1.53% (active) |
| CCCNC(=O)N1CC2(CCN(C(=O)C3CC3)CC2)c2c([nH]c3cc(OC)ccc23)[C@H]1CO | -0.002% (inactive) |
| O=C(c1cccnc1)N1C[C@H]2[C@@H](c3ccccc31)[C@@H](CO)N2C(=O)Nc1ccccc1F | -0.686% (inactive) |
| Cc1c(/C=N\NC(=O)c2cc3ccccc3o2)c2ccccc2n1C | 0.961% (inactive) |
| O=C(CN1C(=O)NC2(CCCCCC2)C1=O)NCc1ccc(F)cc1 | 0.013% (inactive) |
| CO[C@@H]1CN(C)C(=O)c2cc(NC(=O)Nc3cccc(F)c3)ccc2OC[C@H](C)N(C)C[C@@H]1C | -0.31% (inactive) |
| CC(C)C(C(=O)NCc1ccco1)N(CC1CCCO1)C(=O)CNS(=O)(=O)c1ccc(F)cc1 (stereo not given) | -0.278% (inactive) |
| CC(C)(C)S(=O)N1Cc2cc(C(=O)O)nc(-c3cccc(-c4cc5ccccc5o4)c3)c2[C@@H]1CCO (stereo not given in full) | 0.231% (inactive) |
| C/C=C/c1ccc2c(c1)O[C@H](CN(C)C(=O)Cc1ccccn1)[C@H](C)CN([C@H](C)CO)S2(=O)=O | -0.272% (inactive) |

| SMILES | activity (Tm shift, normalised) |
| --- | --- |
| C[C@@H]1CN([C@H](C)CO)S(=O)(=O)c2ccc(-c3ccccc3)cc2O[C@@H]1CN(C)C(=O)CC1CC1 | -0.061% (inactive) |
| Cc1ccc2c(Cl)c(C(=O)Nc3nn[nH]n3)sc2c1 | -0.027% (inactive) |
| O=C(CC(=O)N/N=C\c1ccc(F)cc1)NCCc1ccccc1 | 0.292% (inactive) |
| CO[C@H]1CN(C)C(=O)c2cc(NC(=O)C3CCC3)ccc2OC[C@H](C)N(Cc2nccs2)C[C@H]1C | -0.288% (inactive) |
| CCCNC(=O)C[C@@H]1C[C@H]2c3cc(NC(=O)Nc4ccccc4F)ccc3O[C@H]2[C@H](CO)O1 | -0.607% (inactive) |
| CCCC#Cc1cnc2c(c1)C(=O)N([C@H](C)CO)C[C@H](C)[C@H](CN(C)C(=O)Cc1ccncc1)O2 | 0.077% (inactive) |
| CC(C)NC(=O)N(C)C[C@@H]1OCCCC[C@@H](C)Oc2ccc(NC(=O)NC3CCCCC3)cc2C(=O)N([C@@H](C)CO)C[C@@H]1C | -0.284% (inactive) |
| CC1CCCN(CC(O)COCc2ccccc2)C1 (stereo not given) | 43.5% (active) |
| CN1C(=O)c2cc(NC(=O)c3ccc4c(c3)OCO4)ccc2OC[C@@H]2O[C@H](CC(=O)O)CC[C@H]21 | 0.218% (inactive) |
| CC(C)NC(=O)N(C)C[C@H]1OCCCC[C@@H](C)Oc2ccc(NC(=O)C3CCCCC3)cc2C(=O)N([C@H](C)CO)C[C@H]1C | -0.185% (inactive) |
| Cc1ccc(C(=O)N/C(=C/c2cccs2)C(=O)NCC2CCCO2)cc1 (stereo not given) | 42.9% (active) |
| C[C@@H]1CCCCO[C@H](CN(C)S(=O)(=O)c2cccs2)[C@@H](C)CN([C@@H](C)CO)C(=O)c2cc(NC(=O)NC3CCCCC3)ccc2O1 | -0.096% (inactive) |
| C[C@H]1CN([C@@H](C)CO)S(=O)(=O)c2ccc(-c3ccccc3F)cc2O[C@H]1CN(C)C(=O)C1CC1 | 0.047% (inactive) |
| O=C(CN1C(=O)NC2(CCCC2)C1=O)NCC1CCCO1 (stereo not given) | 43.3% (active) |
| Cn1cncc1COC(=O)c1ccc(Cl)cc1 | 0.094% (inactive) |
| O=C(COC(=O)CCc1c[nH]c2ccccc12)Nc1cccc(Cl)c1 | 0.175% (inactive) |
| CO[C@H]1CN(C)C(=O)c2cc(NC(=O)Nc3cccc(F)c3)ccc2OC[C@@H](C)N(C)C[C@H]1C | 0.028% (inactive) |
| CCN(c1ccccc1)S(=O)(=O)c1ccc(N)cc1 | -0.161% (inactive) |
| Cc1cc(C)cc(NC(=O)CN2C(=O)c3ccccc3C2=O)c1 | -0.094% (inactive) |
| C[C@H](CO)N1C[C@H](C)[C@H](CN(C)C(=O)NC2CCCCC2)Oc2c(NC(=O)c3nc4ccccc4s3)cccc2C1=O | -0.035% (inactive) |
| O=C(c1cccnc1)N1CCCCN2[C@@H](CO)[C@H](c3ccc(C#Cc4ccccc4)cc3)[C@@H]2C1 | -0.469% (inactive) |
| COc1ccc([Si](C)(C)[C@@H]2[C@@H](CCO)O[C@]3(C(=O)N(Cc4ccccc4)c4ccc(N5CCC5=O)cc43)[C@H]2C)cc1 | 1.09% (inactive) |
| O=C(Nc1cccc(Cl)c1)c1cncn1-c1ccc(F)cc1 | 0.242% (inactive) |
| O=C(Cc1cccnc1)N[C@H]1CC[C@H](CCn2cc(-c3ccccc3F)nn2)O[C@H]1CO | 8.31% (active) |
| Cc1ccc(S(=O)(=O)N[C@@H]2CC[C@@H](CCn3cc(C4CC4)nn3)O[C@@H]2CO)cc1 | -0.331% (inactive) |
| S=C(Cc1ccc(Cl)cc1)N1CCOCC1 | 43.7% (active) |
